“And” between values parts separate entries of the source, which are not always exact repeats. Identical values can stand only once. The panel holds about 83,000 compounds, 20% with a hit somewhere; the sample as a whole holds those more often.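 Results are percent growth after 48 hours of single-concentration exposure. 100 means growth as in untreated cells, lower positive values show inhibition; negative values down to -100 show cell death.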 The source made the active and inactive calls. The calls were made as follows: active = growth percent below 10; inactive = the rest.
Each compound was assayed on OVCAR-4 ovarian (assay: NCI-60 one-dose screen, 48 h (100 = growth as untreated, 0 = no growth, -100 = all killed)). Conditions: 10 µM unless noted.

Compound	growth
OCCCc1ccccc1	112% (inactive)
S=c1nn[nH]n1C1CCCCC1	109% (inactive)
CC1=CC(=O)C=CC1=Nc1ccc(N(C)C)cc1	44.9% (inactive) and 21.1% (inactive)
Nc1nc(=S)c2[nH]cnc2[nH]1	25.1% (inactive) and 44% (inactive)
O=c1[nH]c(=S)[nH]n1C(=S)n1[nH]c(=S)[nH]c1=O	112% (inactive)
CN(C)C(=N)N=C(N)N	96.3% (inactive) and 112% (inactive)
COc1ccc2nccc(Cl)c2c1	118% (inactive)
COc1ccc(CCn2cnn3c(=O)c4ccccc4nc3c2=O)cc1OC	97.3% (inactive) and 112% (inactive)
N=C(N=C(N)N)N1CCOCC1	95.4% (inactive) and 108% (inactive)
N#CC(=S)Nc1ccc(Cl)c(Cl)c1	22.6% (inactive)
O=C1C(=O)c2ccccc2C(O)=C1CC=C(Cl)Cl	83.9% (inactive) and 84.4% (inactive)
CCOC(=O)C1=C(C)NC(C)=C(C(=O)OCC)C1	101% (inactive) and 90.2% (inactive)
COc1ccc(CCO)cc1	111% (inactive)
COc1ccc(/C=N/Nc2nc3ccccc3s2)cc1	87.5% (inactive)
Nc1ccccc1SC1CC(=O)N(c2ccc(I)cc2)C1=O (configuration not stated)	93.8% (inactive)
Clc1ccc2c(c1)N(C1CCCN(Cc3ccccc3)C1)c1ccccc1S2 (configuration not stated)	79.9% (inactive)
COc1ccc([N+](=O)[O-])cc1OC	104% (inactive)
NC(=O)Cc1nc(O)cc(=O)[nH]1	113% (inactive)

Compound	growth
N=C(N)N1CCc2ccccc2C1	95.4% (inactive) and 117% (inactive)
Clc1ccc2sc(-c3ccccc3)nc2c1	81.5% (inactive)
COc1cc2oc3cc(=O)cc4oc(-c5ccccc5)cc(c2c2c1CCC(c1ccccc1)O2)c43 (configuration not stated)	84.8% (inactive)
CC(C)(C)C1=CC(=O)C(C(C)(C)C)=CC1=O	93.3% (inactive) and 118% (inactive)
Oc1ccc(O)c(-c2ccccc2)c1	53.8% (inactive)
COc1ccc(CCl)c(C)c1OC	109% (inactive)
CCNC1=CC(=O)c2ncccc2C1=O	47.1% (inactive)
O=C1C=CC(=O)N1Cc1ccco1	106% (inactive)
CC(C)=NOC(C)C(=O)O (configuration not stated)	108% (inactive)
Cc1cc2nc3ccc(=[N+](C)C)cc-3sc2cc1N	8.09% (active)
c1ccc2c[n+](Cc3ccc4ccccc4n3)ccc2c1	67.1% (inactive)
COc1cc([C@@H]2c3cc4c(cc3[C@H](O)[C@H]3COC(=O)[C@@H]23)OCO4)cc(OC)c1OC	34.2% (inactive) and 35.6% (inactive)
NNC(=O)Nc1ccccc1	104% (inactive)
Cc1nc2c(=O)[nH]c(=S)[nH]c2[nH]c1=O	113% (inactive)
Oc1cccnc1CN1CCOCC1	94.9% (inactive)
O=C1c2ccccc2CN1c1ccccc1	99.3% (inactive)
COC1C(OC(N)=O)C(O)C(Oc2ccc3c(O)c(NC(=O)c4ccc(O)c(CC=C(C)C)c4)c(=O)oc3c2C)OC1(C)C (configuration not stated)	111% (inactive) and 98.9% (inactive)
C/C=C/C(=O)OCCCCCCCCCCCC	113% (inactive)

These compounds were tested on SK-OV-3 ovarian in the same assay as above. Conditions: 10 µM unless noted.

Compound	growth
OCCCc1ccccc1	97.6% (inactive)
S=c1nn[nH]n1C1CCCCC1	137% (inactive)
CC1=CC(=O)C=CC1=Nc1ccc(N(C)C)cc1	94.2% (inactive) and 71.8% (inactive)
Nc1nc(=S)c2[nH]cnc2[nH]1	5.43% (active) and 6.69% (active)
O=c1[nH]c(=S)[nH]n1C(=S)n1[nH]c(=S)[nH]c1=O	109% (inactive)
CN(C)C(=N)N=C(N)N	106% (inactive) and 110% (inactive)
COc1ccc2nccc(Cl)c2c1	111% (inactive)
COc1ccc(CCn2cnn3c(=O)c4ccccc4nc3c2=O)cc1OC	112% (inactive) and 108% (inactive)
N=C(N=C(N)N)N1CCOCC1	101% (inactive) and 104% (inactive)
N#CC(=S)Nc1ccc(Cl)c(Cl)c1	7.19% (active)
O=C1C(=O)c2ccccc2C(O)=C1CC=C(Cl)Cl	73.9% (inactive) and 58.4% (inactive)
CCOC(=O)C1=C(C)NC(C)=C(C(=O)OCC)C1	105% (inactive) and 112% (inactive)
COc1ccc(CCO)cc1	109% (inactive)
COc1ccc(/C=N/Nc2nc3ccccc3s2)cc1	90% (inactive)
Nc1ccccc1SC1CC(=O)N(c2ccc(I)cc2)C1=O (configuration not stated)	95.5% (inactive)
Clc1ccc2c(c1)N(C1CCCN(Cc3ccccc3)C1)c1ccccc1S2 (configuration not stated)	26.8% (inactive)
COc1ccc([N+](=O)[O-])cc1OC	114% (inactive) and 119% (inactive)
NC(=O)Cc1nc(O)cc(=O)[nH]1	89.7% (inactive)

Compound	growth
N=C(N)N1CCc2ccccc2C1	101% (inactive) and 107% (inactive)
Clc1ccc2sc(-c3ccccc3)nc2c1	83.6% (inactive)
COc1cc2oc3cc(=O)cc4oc(-c5ccccc5)cc(c2c2c1CCC(c1ccccc1)O2)c43 (configuration not stated)	92.8% (inactive)
CC(C)(C)C1=CC(=O)C(C(C)(C)C)=CC1=O	93.6% (inactive) and 102% (inactive)
Oc1ccc(O)c(-c2ccccc2)c1	83.3% (inactive)
COc1ccc(CCl)c(C)c1OC	110% (inactive)
CCNC1=CC(=O)c2ncccc2C1=O	73.5% (inactive)
O=C1C=CC(=O)N1Cc1ccco1	94.2% (inactive)
CC(C)=NOC(C)C(=O)O (configuration not stated)	115% (inactive)
Cc1cc2nc3ccc(=[N+](C)C)cc-3sc2cc1N	8.62% (active) and 45.8% (inactive)
c1ccc2c[n+](Cc3ccc4ccccc4n3)ccc2c1	88.5% (inactive)
COc1cc([C@@H]2c3cc4c(cc3[C@H](O)[C@H]3COC(=O)[C@@H]23)OCO4)cc(OC)c1OC	33% (inactive) and 3.05% (active)
NNC(=O)Nc1ccccc1	105% (inactive)
Cc1nc2c(=O)[nH]c(=S)[nH]c2[nH]c1=O	112% (inactive) and 107% (inactive)
Oc1cccnc1CN1CCOCC1	101% (inactive) and 105% (inactive)
O=C1c2ccccc2CN1c1ccccc1	105% (inactive)
COC1C(OC(N)=O)C(O)C(Oc2ccc3c(O)c(NC(=O)c4ccc(O)c(CC=C(C)C)c4)c(=O)oc3c2C)OC1(C)C (configuration not stated)	112% (inactive) and 121% (inactive)
C/C=C/C(=O)OCCCCCCCCCCCC	97.5% (inactive)

Reference: PubChem BioAssay (NCI)
